Most compounds without a hit are left out; they make up all but 19% or so of the library.
TDP1 cell CPT – growth inhibition of DT40 Tdp1-/-;hTDP1 cells with camptothecin (screen for TDP1 inhibitors). chicken DT40 Tdp1-/-;hTDP1 cells + 20 nM CPT, ATP luminescence, 48 h. Potency, µM (top dose mostly 46.2 µM), for the others: at the top dose activity change, negative = growth inhibition, usual class: inhibitors. actives 12% (n = 420,000). AID 686979; also: potency is read from the fitted curve at half-maximal effect; nearly all actives have a fitted effect of over 55% in size
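Cell growth measured by CellTiter-Glo luminescence after a minimum 48 h, 37 C compound exposure with 20 nM CPT in Tdp1-knockout DT40 cells stably expressing hTDP1, seeded 400/well; qHTS titration format.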
ELG1 DNA repair – ELG1-dependent DNA repair inhibition. HEK293T ELG1-luciferase reporter, luminescence, 16 h; DNA damage induced by 5-fluorouridine. Potency, µM (top dose mostly 46.1 µM), without a hit: top-dose activity change, negative = inhibition, most hits filed as inhibitors. actives 2.3% (n = 330,000); also: potency is read from the fitted curve at half-maximal effect; nearly all actives have a fitted effect of over 55% in size
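Quantitative HTS, concentration-response format. 2,000 cells/well co-treated with 5-fluorouridine and compound, 16 hr in 5% CO2 at 37 °C; ONE-Glo luminescence read after 30 min.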
TDP1 inh – TDP1 (human) enzyme inhibition; recombinant TDP1, AlphaScreen DNA substrate cleavage; Potency, µM (doses to about 130 µM), without a hit: at the highest dose activity change, negative = inhibition, hits mostly inhibitors; actives 0.28% (n = 350,000); also: potency is read from the fitted curve at half-maximal effect; nearly all actives have a fitted effect of over 40% in size
Target sequence (Q9NUW8 whole entry, looked up): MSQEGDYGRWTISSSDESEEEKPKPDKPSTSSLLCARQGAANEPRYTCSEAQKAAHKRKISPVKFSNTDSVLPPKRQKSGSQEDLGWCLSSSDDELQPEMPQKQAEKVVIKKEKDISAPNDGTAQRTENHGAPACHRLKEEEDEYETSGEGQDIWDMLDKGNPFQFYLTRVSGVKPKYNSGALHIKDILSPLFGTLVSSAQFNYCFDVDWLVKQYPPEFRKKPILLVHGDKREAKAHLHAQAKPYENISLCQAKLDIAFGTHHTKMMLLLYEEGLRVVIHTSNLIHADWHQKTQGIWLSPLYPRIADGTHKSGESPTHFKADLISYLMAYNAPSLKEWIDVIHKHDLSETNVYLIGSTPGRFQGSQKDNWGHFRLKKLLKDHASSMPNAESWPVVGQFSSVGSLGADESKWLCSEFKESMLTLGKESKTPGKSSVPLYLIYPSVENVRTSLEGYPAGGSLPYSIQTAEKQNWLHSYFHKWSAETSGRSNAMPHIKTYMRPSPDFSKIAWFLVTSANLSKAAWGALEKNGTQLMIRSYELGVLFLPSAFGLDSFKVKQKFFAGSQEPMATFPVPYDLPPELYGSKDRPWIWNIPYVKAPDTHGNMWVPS
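AlphaScreen read-out: signal falls as enzyme removes the 3' tyrosine-FITC from a 5'-biotinylated DNA oligo (15 nM, 5 min, RT). Enzyme was E. coli-made recombinant Tdp1 at 1 nM, exposed to compound for 15 min beforehand; beads 10 ug/ml, 10 min.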
TDP1 cell noCPT – qHTS for Inhibitors of human tyrosyl-DNA phosphodiesterase 1 (TDP1): qHTS in cells in absence of CPT; actives 15% (n = 420,000); Potency, µM (doses to about 46.2 µM), without a hit: at the highest dose activity change, negative = growth inhibition, usual class: inhibitors; AID 686978, 2013; DT40 Tdp1-/- hTDP1 cells, no CPT, ATP luminescence, 48 h; also: potency is read from the fitted curve at half-maximal effect; nearly all actives have a fitted effect of over 55% in size
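Compound effects on proliferation are scored in DT40 Tdp1-/-;hTDP1 cells in the absence of CPT. ATP levels (CellTiter-Glo luminescence) are recorded after a ≥48 hr, 37 °C incubation.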
Giardia kill – kills Giardia lamblia. Giardia lamblia trophozoite viability. activity change, % at 7.66 µM, hits read low. actives 0.15% (n = 340,000); in the data active = activity change below about -80%; inconclusive = between about -30% and that limit;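 also: parasites exposed to compound for two days anaerobically before the ATP read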
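Media and compound were dispensed first, then trophozoites at 100 cells/well; plates sat 48 hrs at 37 deg C without oxygen before ATP luminescence reagent was added and read after 15-30 min at room temperature.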
IL-1B inflam inh – inhibitors of inflammasome signaling (IL-1 beta secretion); THP-1 LPS/ATP IL-1B secretion, AlphaLISA, 16 h; active compounds read low; activity change, % at 57.5 µM; actives 4.7% (n = 360,000); in the data active = activity change below about -50%; inconclusive = mostly about -30% to -49%
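THP-1 cells pretreated 1 hr with compounds (up to 57.5 uM final), then stimulated with LPS (250 ng/mL final) plus ATP (1.25 mM final); secreted IL-1B measured by AlphaLISA after 16 hr, decreased signal indicating inhibition.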
ELG1 FLuc counter – luciferase inhibition in cell-free luciferin readout for ELG1 hits. AID 624247. actives 3% (n = 350). Potency, µM (series often up to 46.1 µM), for the others: at the top dose activity change, negative = inhibition, hits mostly inhibitors. cell-free firefly luciferase luminescence counter-screen, ViewLux. shares compounds with ELG1 DNA repair; also: potency is read from the fitted curve at half-maximal effect
ELG1-Luc inh – confirmation of human ELG1-dependent DNA repair inhibitors. shares compounds with ELG1 DNA repair. HEK293T ELG1-luciferase levels, luminescence; cells co-treated with 5-fluorouridine. Potency, µM (doses to about 46.1 µM), without a hit: top-dose activity change, negative = inhibition, usual class: inhibitors. actives 68% (n = 670). AID 624248; also: potency is read from the fitted curve at half-maximal effect; nearly all actives have a fitted effect of over 55% in size
ELG1 MMS Luc – confirmation of human ELG1 repair inhibitors, MMS stimulated; shares compounds with ELG1 DNA repair; HEK293T luciferase-tagged ELG1 level, MMS stimulated; Potency, µM (doses to about 46.1 µM), inactives show at the top dose activity change, negative = inhibition, hits mostly inhibitors; actives 53% (n = 670); AID 624249; also: potency is read from the fitted curve at half-maximal effect; nearly all actives have a fitted effect of over 60% in size
ELG1 5-FU – confirmation of ELG1 repair inhibitors: viability with 5FU; shares compounds with ELG1 DNA repair; cell viability with 5-FU, ELG1-dependent repair; Potency, µM (titrated, usually from 46.1 µM), inactives show at the highest dose activity change, negative = viability loss, most hits filed as cytotoxic; 670 tested, under 10 active; AID 624250;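 also: ELG1-luc HEK293T cells cotreated with 5-fluorouridine at 10 µM final; potency is read from the fitted curve at half-maximal effect; viability measured 16 h after compound addition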
ELG1 MMS cell – confirmation of ELG1 repair inhibitors: viability with MMS. AID 624251. actives 33% (n = 670). Potency, µM (highest dose often 46.1 µM), without a hit: top-dose activity change, negative = viability loss, most hits filed as cytotoxic. Cell viability with MMS, ELG1-dependent DNA repair. shares compounds with ELG1 DNA repair;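 also: ELG1-luc HEK293T cells co-treated with 10 µM MMS; potency is read from the fitted curve at half-maximal effect; viability read 16 h after compound addition; nearly all actives have a fitted effect of over 60% in size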
ELG1 unstim viab – affects unstimulated cell viability, ELG1 hit counter-screen; cell viability counter-screen, unstimulated, luminescence; shares compounds with ELG1 DNA repair; actives 8% (n = 900); Potency, µM (titrated, usually from 45.9 µM), without a hit: at the highest dose activity change, negative = loss of viability, hits mostly cytotoxic; AID 624252;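 also: potency is read from the fitted curve at half-maximal effect; compound exposure lasted 16 hours before reading; nearly all actives have a fitted effect of over 55% in size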
FLuc biochem – firefly luciferase inhibition counter-screen | purified firefly luciferase, luminescence counter-screen | actives 10% (n = 350) | AID 624253 | shares compounds with ELG1 DNA repair | Potency, µM (doses to about 57.5 µM), for the others: at the highest dose activity, negative = inhibition, actives largely listed as inhibitors; also: potency is read from the fitted curve at half-maximal effect
* hit, by the source's call; ? = inconclusive; / = no result shown; [ ] = another dose, or the depositor's remark. Unless noted, calls follow the shape of the dose curve; as a rule, active = well fitted curve in the direction sought with a large enough effect; inconclusive = small, poorly fitted or top-dose-only effect, or another doubt; inactive = no such curve, though single readings can be large; an effect the other way counts as inactive or inconclusive. % is scaled to controls: 0 for no effect and ±100 for the full control effect.

SMILES	TDP1 cell CPT	ELG1 DNA repair	TDP1 inh	TDP1 cell noCPT	Giardia kill	IL-1B inflam inh	ELG1-Luc inh	ELG1 MMS Luc	ELG1 5-FU	ELG1 MMS cell	ELG1 unstim viab	others
COc1ccccc1C(=O)Nc1c(C(=O)N2CCN(c3ccc(F)cc3)CC2)oc2ccccc12	-17%	/	4%	-10%	/	/	/	/	/	/	/
COc1ccc(-c2cc3cc4c(cc3cn2)OCO4)cc1	-20%	?	0%	-18%	-25	30	/	/	/	/	?	ELG1 FLuc counter=-2%;FLuc biochem=0.41µM*
O=C(CCNC(=O)C1CCN(S(=O)(=O)c2ccc(F)cc2)CC1)NCCc1ccc(Cl)cc1	?	1%	1%	?	-3	-2	/	/	/	/	/
CC(C)(O)C(=O)NNC(=S)NCc1ccco1	-7%	-3%	8%	-8%	7	0	/	/	/	/	/
O=c1c2ccccc2oc2c1oc1ccccc12	?	?	-3%[56.1 µM]	?	-2	-7	/	/	/	/	-15%
Cc1nc2ccccc2n1CCc1nc2c3ccccc3nc(SCc3ccc(F)cc3)n2n1	-23%	/	1%	-9%	/	/	/	/	/	/	/
CCOC(=O)N1CCN(C(=O)c2ccc3c(c2)N=C(C)c2cc(Cl)ccc2S3)CC1	?	3.7µM*	5%	12µM*	3	-10	8.9µM*	?	?	?	?
c1ccc(-c2cc3cc4c(cc3cn2)OCO4)cc1	?	?	-13%	?	-6	59	/	/	/	/	?
CCOCCn1ccc2c(OCC(=O)Nc3cc(OC)ccc3OC)cccc2c1=O	?	4.1µM*	0%	9.2µM*	11	-11	11µM*	16µM*	?	?	?
COc1ccccc1C(=O)NC(=O)COC(=O)c1cnccn1	-4%	/	/	7%	/	-10	/	/	/	/	/
Cc1nn(-c2ccccc2)c(N2CCCC2)c1/C=N/n1cnc2scc(-c3ccccc3)c2c1=O	10µM*	13µM*	-5%	13µM*	5	37	4.5µM*	?	6%	-9%	?	ELG1 FLuc counter=2%;FLuc biochem=-4%
CC(C)(C)c1ccc(C(=O)NNc2ncccc2-n2cccc2)cc1	13µM*	3.3µM*	1%	13µM*	3	-5	6%	30%	-6%	-2%	-2%
CCOc1ccccc1/C=N/NC(=O)c1cccc(S(=O)(=O)N(CC)CC)c1	16%	?	0%	-19%	13	-1	/	/	/	/	/
COc1cc(OC)cc(-c2cc3cc4c(cc3cn2)OCO4)c1	0.65µM*	?	-1%	0.52µM*	?	36	/	/	/	/	?
O=C(c1ccc(-c2cc3ccccc3oc2=O)cc1)N1CCN(c2ccc(Cl)cc2[N+](=O)[O-])CC1	?	4.6µM*	3%	?	-26	-13	5µM*	-7%	?	?	?
O=C(O)CSc1ncnc2sc3c(c12)CCCC3	-2%	?	5%	-24%	-10	21	/	/	/	/	/
CS[C@@H]1SC[C@H]2C(=O)N(C)C(C(C)C)C(=O)OC[C@@H](NC(=O)c3cnc4ccccc4n3)C(=O)N[C@@H](C)C(=O)N(C)[C@H]1C(=O)N(C)C(C(C)C)C(=O)OC[C@@H](NC(=O)c1cnc3ccccc3n1)C(=O)N[C@@H](C)C(=O)N2C (stereo not given in full)	/	/	9%	/	/	/	0.14µM*	0.056µM*	17%	0.2µM*	-4%	ELG1 FLuc counter=?;FLuc biochem=2%
CCOc1cccc(N(C(=O)CNC(=O)c2ccco2)C(C(=O)NCC2CCCO2)c2ccccc2)c1 (stereo not given)	0%	-28%	/	?	-18	-8	/	/	/	/	/
O=C(CCCCCNc1nc(=S)[nH]c2ccccc12)NCc1ccccc1Cl	/	0%	0%	/	/	/	/	/	/	/	/
COc1cccc(NC2=Nc3cccc4cccc2c34)c1	-29%	?	3%	?	-1	-4	/	/	/	/	/
COc1cc(C2c3c(oc4ccccc4c3=O)C(=O)N2c2ccccn2)cc(OC)c1OC (stereo not given)	4%	/	4%	-7%	/	/	/	/	/	/	/
COc1cccc2cc(-c3cc(=O)oc4ccc(OCC(C)=O)cc34)oc12	?	2.6µM*	1%	?	13	-5	6.3µM*	11µM*	8%	-16%	?
CCOC(=O)c1cnc(-n2nc(C)cc2C)nc1Nc1ccc(O)cc1	2.3µM*	4.1µM*	0%	2.9µM*	-10	0	3.5µM*	2.5µM*	-3%	2.8µM*	?
Cc1nn(-c2ccc(C(=O)N3CCN(S(=O)(=O)c4ccccc4C(F)(F)F)CC3)cc2)c(C)c1Cl	?	3.3µM*	2%	?	-10	-13	7.1µM*	?	?	?	?
O=C(O)c1cccc2cccnc12	2%	?	4%	-14%	-9	0	/	/	/	/	/
COc1ccc(C(=O)Nc2nnc(-c3ccccc3)s2)cc1	?	?	-5%	?	1	2	/	/	/	/	/
